Source: PubChem BioAssay (EPA / NIEHS)
Where “and” joins values, the source holds several entries; their conditions need not be identical. Equal values may be shown once. Inconclusive results are not listed. Calls of active or inactive are those of the source. Rule for the calls, unless noted: active = hit-call score of the fitted dose curve at least 0.9, where 1 is the maximum; inactive = score below 0.9.

Tested on: not listed separately
Assay: VALA_MIGHUV2_WoundArea: VALA Sciences human Umbilical Vein Endothelial Cell Migration (MIGHUV) Assay, Area of Scratch Wound after Recovery (AID 2284316; active = hit-call score of the fitted dose curve at least 0.9, where 1 is the maximum)
Settings: not given
Description: VALA_MIGHUV2_BCatenin is a cell-based, multiplexed assay that uses umbilical vein-derived endothelial cells (HUVEC). Measurements were taken 24 hours after chemical dosing in a 96-well plate.VALA_MIGHUV2_WoundArea is the one of two assay components measured from the VALA_MIGHUV2 assay. It is designed to make measurements of endothelial migration, a form of morphology reporter, as detected with fluorescence intensity signals by HCS Fluorescent Imaging technology. Data from the assay component VALA_MIGHUV2_WoundArea was analyzed at the endpoint, VALA_MIGHUV2_WoundArea, in the positive analysis fitting direction relative to DMSO as the negative control and baseline of activity. Using a type of morphology reporter, gain-of-signal activity can be used to understand developmental effects. To generalize the intended target to other relatable targets, this assay endpoint is annotated to the neurodevelopment intended target family, where the subfamily is migration.
Cells were seeded on 384-well microplates (day-0) at a density of 9000 cells per well for detection of wound area recovery or 4000 cells per well for detection of beta-catenin (CTNB) immunoreactivity and incubated in Endothelial Cell Growth Medium (CAI, San Diego; catalog 211-500). After 24 hours of culture, the HUVEC plates were scratched using a custom scratch head with the Bravo liquid handling system. This created a 'wound' area without cells in each well. Test chemical was added within 30 min, each tested in 3-replicates across a 6-point concentration response (0.1 % DMSO vehicle control). 'ScratchOnly' Plates were incubated for a 24 h 'wound recovery' period and then fixed with 4% paraformaldehyde. Hoechst dye was used to visualize cell nuclei in the wound area, and CTNB immunofluorescence for visualizing CTNB-positive nuclei (beta-Catenin (L54E2) Mouse mAb (IF Preferred) 2677; Cell Signaling Technology, Danvers, MA). […]
With `Cn1cc[nH]c1=S` the outcome was “inactive”.
With `CCN(CC)C(=S)SSC(=S)N(CC)CC` the outcome was “inactive”.
With `CCCCCCCCCC` the outcome was “inactive”.

Tested on: not listed separately
Assay: CCTE_Mundy_HCI_iCellGluta_NOG_NeuriteLength: CCTE's Neurite Outgrowth Assay in iCellGluta cells for Neurite Length, Mundy Lab (AID 2284318; active = hit-call score of the fitted dose curve at least 0.9, where 1 is the maximum)
Settings: not given
Method in brief: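 Automated high-content imaging of betaIII-tubulin (Alexa Fluor-488) and Hoechst-stained cells gave neurite length, normalized to the DMSO baseline.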
In the case of `Cn1cc[nH]c1=S`, the outcome is reported as “inactive”.
With `OC(O)(C(F)C(O)(O)C(F)(F)F)C(F)(F)F` the outcome was “inactive”.
For `FC(F)=C(F)C(F)(F)C(F)(F)C(F)(F)C(F)(F)C(F)(F)C(F)(F)F`, the outcome was “inactive”.
For `FC(F)(F)C(F)(F)C(F)(F)C(F)(F)C(F)(F)C(F)(F)I`, the outcome was “inactive”.
In the case of `O=C(Cl)C(F)(F)C(F)(F)C(F)(F)C(=O)Cl`, the outcome is reported as “inactive”.
In the case of `Nc1ccn([C@@H]2O[C@H](CO)[C@@H](O)[C@@H]2O)c(=O)n1`, the AC50 is reported as 741 nM (active) and 1.09 µM (active).
With `C[C@]12C=CC(=O)C=C1CC[C@H]1[C@@H]3C[C@@H](O)[C@](O)(C(=O)CO)[C@@]3(C)C[C@H](O)[C@@]12F` the AC50 was 19.8 µM (active).
With `c1ccc2cc3ccccc3cc2c1` the outcome was “inactive”.

Tested on: not listed separately
Assay: CCTE_Deisenroth_5AR_NBTE_donor: CCTE's 5alpha-reductase NanoBRET Target Engagement Assay […], Deisenroth Lab (AID 2284319)
Settings: actives raise or lower the signal
Method in brief: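 HEK293T cells were reverse transfected with an SRD5A2-NanoLuc vector for 20 h, exposed to test chemical (8 points, 10 nM - 29.9 uM) for 3 h, then testosterone tracer for 2 h more. Donor luminescence (460 nm) was read; bidirectional fit versus DMSO.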
For `CCN(CC)C(=S)SSC(=S)N(CC)CC`, the AC50 was 50 µM (active).
With `O=S(=O)(O)c1ccc(N=Nc2c(O)ccc3cc(S(=O)(=O)O)ccc23)cc1` the AC50 was 36.5 µM (active).
With `CCCCCOC(C)=O` the outcome was “inactive”.
In the case of `CCCCCCCC/C=C\CCCCCCCC(=O)OC[C@@H](O)[C@H]1OC[C@H](O)[C@H]1O`, the outcome is reported as “inactive”.

Tested on: not listed separately
Assay: CCTE_Deisenroth_5AR_NBTE_acceptor: CCTE's 5alpha-reductase NanoBRET Target Engagement Assay - Autofluorescence Screen, Deisenroth Lab (AID 2284321);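 note: compound fluorescence in the acceptor channel under 460 nm excitation flags autofluorescence artifacts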
Settings: actives raise or lower the signal
Method in brief: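 Using three independent plate-reader runs, nominal 100 uM chemicals were checked for intrinsic fluorescence (ex 460 nm). DMSO defined the baseline for bidirectional fitting.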
For `CCN(CC)C(=S)SSC(=S)N(CC)CC`, the AC50 was 39.6 µM (active).
For `O=S(=O)(O)c1ccc(N=Nc2c(O)ccc3cc(S(=O)(=O)O)ccc23)cc1`, the outcome was “inactive”.
For `CCCCCOC(C)=O`, the outcome was “inactive”.
In the case of `CCCCCCCC/C=C\CCCCCCCC(=O)OC[C@@H](O)[C@H]1OC[C@H](O)[C@H]1O`, the outcome is reported as “inactive”.

Tested on: SRD5A2 (gene 6716)
Assay: CCTE_Deisenroth_5AR_NBTE_ratio: CCTE's 5alpha-reductase NanoBRET Target Engagement Assay - Ratio, Deisenroth Lab (AID 2284322)
Settings: actives raise or lower the signal
Method in brief: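 HEK293T cells transiently expressing an SRD5A2-NanoLuc fusion (20 h post-transfection) were exposed to test chemical (10 nM - 29.9 uM, 8 points) for 3 h, then testosterone tracer for a further 2 h. Acceptor/donor BRET ratio was fitted bidirectionally against DMSO baseline.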
For `CCN(CC)C(=S)SSC(=S)N(CC)CC`, the AC50 was 50 µM (active).
In the case of `O=S(=O)(O)c1ccc(N=Nc2c(O)ccc3cc(S(=O)(=O)O)ccc23)cc1`, the AC50 is reported as 61.8 µM (active).
With `CCCCCOC(C)=O` the outcome was “inactive”.
With `CCCCCCCC/C=C\CCCCCCCC(=O)OC[C@@H](O)[C@H]1OC[C@H](O)[C@H]1O` the outcome was “inactive”.
